Measurements: PubChem BioAssay (Tox21)
Several values for one entry are separate records, joined by “and”; a condition that tells them apart may be missing. Identical values can stand only once. Results filed as inconclusive are left out. Activity calls are given as the source filed them. Calls follow the shape of the dose curve; as a rule, active = well fitted curve in the direction sought with a large enough effect in the repeat runs; inconclusive = weak or mixed curves; inactive = no such curve, though single readings can be large; an effect the other way counts as inactive or inconclusive.

What was measured:
[1] = qHTS RealTime-Glo MT Cell Viability Assay in HepG2 cells - 8 hour (AID 1224873); also: nearly all actives have a fitted effect of over 55% in size; also: potency is read from the fitted curve at half-maximal effect
Summary of the method: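 Real-time viability: cells seeded at 600 per well together with NanoLuc and cell-permeant prosubstrate, compounds added after 5 h incubation. Luminescence tracked at 0, 8, 16, 24, 32 and 40 h of exposure.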

[2] = qHTS RealTime-Glo MT Cell Viability Assay in HEK293 cells - 40 hour (AID 1224874); details: RealTime-Glo luminescence; max response: stronger effect = lower value; also: nearly all actives have a fitted effect of over 50% in size; also: potency is read from the fitted curve at half-maximal effect
Summary of the method: (§1)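 HEK293 cells mixed with RealTime-Glo reagents (NanoLuc plus cell-permeant prosubstrate) at 600 cells/well, preincubated 5 h at 37 C/5% CO2, then given 23 nL compound in DMSO. Nonlytic luminescence from viable cells was read at 0, 8, 16, 24, 32 and 40 h.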

[3] = A CellTox Green Cytotoxicity Assay to monitor cytotoxicity in HEK293 cells - 24 hour (AID 1224875); also: nearly all actives have a fitted effect of over 45% in size; also: potency is read from the fitted curve at half-maximal effect; as to activity change: series mostly up to about 77 µM
Summary of the method: (§2)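 HEK293 cells premixed with CellTox Green dye were seeded at 600 cells/well and left 5 h at 37 C/5% CO2 before pin transfer of 23 nL compound in DMSO. Fluorescence from dye bound to dead-cell DNA was read during 40 h treatment.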

[4] = A CellTox Green Cytotoxicity Assay to monitor cytotoxicity in HepG2 cells - 16 hour (AID 1224876); also: nearly all actives have a fitted effect of over 45% in size; also: potency is read from the fitted curve at half-maximal effect
Summary of the method: (§3)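 HepG2 cells were seeded together with the CellTox Green dye at 600 cells/well, left 5 h at 37 C/5% CO2, then given compounds in DMSO. Fluorescence from dye bound to dead-cell DNA was read repeatedly over 40 h of treatment at 37 C.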

[5] = qHTS RealTime-Glo MT Cell Viability Assay in HepG2 cells - 32 hour (AID 1224877); also: nearly all actives have a fitted effect of over 55% in size; also: potency is read from the fitted curve at half-maximal effect
Summary of the method: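 Tox21 10K library screened in qHTS format on HepG2 cells carrying RealTime-Glo reagents. Compounds were added after a 5 h preincubation, and the luminescent signal from continuous culture was measured repeatedly during 40 h treatment.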

[6] = A CellTox Green Cytotoxicity Assay to monitor cytotoxicity in HepG2 cells - 24 hour (AID 1224878); also: nearly all actives have a fitted effect of over 45% in size; also: potency is read from the fitted curve at half-maximal effect
Summary of the method: as §3

[7] = A CellTox Green Cytotoxicity Assay to monitor cytotoxicity in HepG2 cells - 40 hour (AID 1224879); also: nearly all actives have a fitted effect of over 40% in size; also: potency is read from the fitted curve at half-maximal effect
Summary of the method: as §3

[8] = A CellTox Green Cytotoxicity Assay to monitor cytotoxicity in HEK293 cells - 32 hour (AID 1224881); also: nearly all actives have a fitted effect of over 40% in size; also: potency is read from the fitted curve at half-maximal effect
Summary of the method: as §2

[9] = A CellTox Green Cytotoxicity Assay to monitor cytotoxicity in HepG2 cells - 0 hour (AID 1224882); also: nearly all actives have a fitted effect of over 35% in size
Summary of the method: as §3

[10] = qHTS RealTime-Glo MT Cell Viability Assay in HEK293 cells - 0 hour (AID 1224880); also: top concentration of the series differs between compounds; nearly all actives have a fitted effect of over 45% in size
Summary of the method: as §1
% is scaled to controls: 0 for no effect and ±100 for the full control effect.

CSc1ccc2c(c1)N(CCC1CCCCN1C)c1ccccc1S2 (centres undefined)
active: Potency [1] 54.7 µM and 23.9 µM | Potency [2] 15.4 µM | Potency [3] 24.4 µM | Potency [4] 54.7 µM and 26.8 µM | Potency [5] 43.5 µM and 26.8 µM | Potency [6] 38.7 µM and 23.9 µM | Potency [7] 34.5 µM and 23.9 µM | Potency [8] 30.8 µM
inactive: Potency [9]

Clc1cccnc1
inactive: Potency [1] | max response [2] 0.202% | Potency [3] | Potency [4] | Potency [5] | Potency [6] | Potency [10] | Potency [8] | Potency [9]

O=S(=O)(O)CCCN1CCOCC1
inactive: Potency [1] | max response [2] 12.7% | Potency [3] | Potency [4] | Potency [5] | Potency [7] | Potency [10] | Potency [8] | Potency [9]

O=C(O)CC(=O)O
inactive: Potency [1] | max response [2] 11.5% | Potency [3] | Potency [4] | Potency [5] | Potency [7] | Potency [10] | Potency [8] | Potency [9]

CCOC(OCC)C(=O)c1ccccc1
inactive: Potency [1] | max response [2] 0.351% | Potency [3] | Potency [4] | Potency [5] | Potency [6] | Potency [10] | Potency [8] | Potency [9]

CC(=O)C=O
inactive: Potency [1] | max response [2] 3.76% | Potency [3] | Potency [4] | Potency [5] | Potency [7] | Potency [10] | Potency [8] | Potency [9]

CC1CNCC(C)O1 (centres undefined)
inactive: Potency [1] | max response [2] 11.7% | Potency [3] | Potency [4] | Potency [5] | Potency [6] | Potency [10] | Potency [8] | Potency [9]

CCC(=O)CC(C)CC (centres undefined)
inactive: viability change, negative = cytotoxic [1] 1.82% [at 0.29 µM] | max response [2] 3.72% | activity change [3] 8.11% [at 0.29 µM, stronger effect = higher value] | cytotoxicity increase [4] 5.23% [at 0.29 µM] | activity change, negative = cytotoxic [5] -0.929% [at 0.29 µM] | cytotoxicity increase [7] 5.43% [at 0.29 µM] | activity change, negative = cytotoxicity [10] 6.1% [at 0.29 µM] | cytotoxicity increase [8] 9.56% [at 0.29 µM] | cytotoxicity [9] 11.3% [at 0.29 µM]

CC(=O)Nc1ccc(O)cc1
inactive: Potency [1] | max response [2] 7.7% and -11.8% and 15.1% | Potency [3] | Potency [4] | Potency [5] | Potency [7] | Potency [10] | Potency [8] | Potency [9]

CO[Si](CCCNCCNCCN)(OC)OC
inactive: Potency [1] | max response [2] 4.89% | Potency [3] | Potency [4] | Potency [5] | Potency [6] | Potency [10] | Potency [8] | Potency [9]

C/C=C/C(=O)C1=C(C)CCCC1(C)C
inactive: Potency [1] | max response [2] 16.6% | Potency [3] | Potency [4] | Potency [5] | Potency [6] | Potency [10] | Potency [8] | Potency [9]

Cc1cccc(Br)c1
inactive: Potency [1] | max response [2] 0.0661% | Potency [3] | Potency [4] | Potency [5] | Potency [6] | Potency [10] | Potency [8] | Potency [9]

CCCCCCCC(=O)OCC
inactive: Potency [1] | max response [2] -3.83% | Potency [3] | Potency [4] | Potency [5] | Potency [7] | Potency [10] | Potency [8] | Potency [9]

CCCCCCCOC(=O)c1ccccc1C(=O)OCCCCCCC
inactive: Potency [1] | max response [2] -16.7% | Potency [3] | Potency [4] | Potency [5] | Potency [6] | Potency [10] | Potency [8] | Potency [9]

CNC(=S)NN
active: Potency [2] 19.5 µM
inactive: Potency [1] | Potency [3] | Potency [4] | Potency [5] | Potency [6] | Potency [10] | Potency [8] | Potency [9]

CC1=CCC(=O)O1
inactive: Potency [1] | max response [2] 8.04% | Potency [3] | Potency [4] | Potency [5] | Potency [6] | Potency [10] | Potency [8] | Potency [9]

CCCCCCCC/C=C\CCCCCCCC(=O)OCCOC(=O)CCCCCCC/C=C\CCCCCCCC
inactive: Potency [1] | max response [2] -19.3% | Potency [3] | Potency [4] | Potency [5] | Potency [6] | Potency [7] | Potency [8] | Potency [9]

Cn1cnc2ncnc(N)c21
inactive: Potency [1] | max response [2] 11.2% | Potency [3] | Potency [4] | Potency [5] | Potency [7] | Potency [10] | Potency [8] | Potency [9]

c1ccc(Sc2ccccc2)cc1
inactive: Potency [1] | max response [2] 1.6% | Potency [3] | Potency [4] | Potency [5] | Potency [6] | Potency [10] | Potency [8] | Potency [9]

NC(=O)C(=O)N/N=C/c1ccc([N+](=O)[O-])o1
inactive: Potency [1] | max response [2] 5.32% | Potency [3] | Potency [4] | Potency [5] | Potency [6] | Potency [10] | Potency [8] | Potency [9]

CN1[C@@H]2CC[C@@H]1CC(OC(=O)C(CO)c1ccccc1)C2 (some centres undefined)
inactive: Potency [1] | max response [2] -6.75% | Potency [3] | Potency [4] | Potency [5] | Potency [6] | Potency [7] | Potency [10] | Potency [9]

CCCCCCCC/C=C\CCCCCCCC(=O)NCc1ccc(O)c(OC)c1
active: Potency [2] 4.25 µM
inactive: Potency [1] | Potency [3] | Potency [4] | Potency [5] | Potency [6] | Potency [7] | Potency [10] | Potency [8] | Potency [9]
